Assay outcomes: PubChem BioAssay, several laboratories
GLD-1 RNA inh: GLD-1-TGE RNA interaction inhibition (C. elegans); AID 2280; purified GLD-1 + fluorescein TGE RNA, fluorescence polarization; hit rate 0.44% among 320,000; inhibition, % at 5.96 µM; Q17339;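 active = percent inhibition above a per-plate cutoff, the plate mean of test compounds plus 3 SD, cut at about 30% in these data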;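 note: 0% = DMSO wells with GLD-1 and probe and 100% = wells lacking GLD-1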
Target sequence (Q17339 whole entry, looked up): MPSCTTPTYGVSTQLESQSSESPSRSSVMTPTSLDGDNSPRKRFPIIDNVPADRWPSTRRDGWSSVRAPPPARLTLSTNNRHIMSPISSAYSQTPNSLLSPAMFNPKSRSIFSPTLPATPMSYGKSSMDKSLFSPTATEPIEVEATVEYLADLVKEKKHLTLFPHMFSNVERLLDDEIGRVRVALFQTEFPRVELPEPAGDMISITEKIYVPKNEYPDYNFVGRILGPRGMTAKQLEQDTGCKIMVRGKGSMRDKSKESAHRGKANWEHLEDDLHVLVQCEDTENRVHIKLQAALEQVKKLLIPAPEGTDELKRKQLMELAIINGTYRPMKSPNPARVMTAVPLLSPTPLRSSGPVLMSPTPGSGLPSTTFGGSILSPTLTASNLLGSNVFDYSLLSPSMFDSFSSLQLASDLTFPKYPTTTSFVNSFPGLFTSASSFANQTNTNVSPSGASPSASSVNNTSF
E coli Lon inh: inhibits E. coli Lon protease; hit rate 0.42% among 360,000; inhibition, % at 7.94 µM; AID 602123; P0A9M0; purified E. coli Lon protease, fluorescence polarization; in the data active = inhibition above about 13%, passing the limit was not always enough;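 note: 0% = enzyme with probe and DMSO and 100% = no enzyme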
MCL1 BIM primary: disrupts human MCL1 binding to BIM-BH3 peptide. hit rate 0.68% among 320,000. GST-MCL1 / FITC-Bim-BH3 fluorescence polarization. Q07820. inhibition, % at 10.9 µM;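 active = inhibition above the mean inhibition of all tested compounds plus 3 SD, set per campaign, cut at about 40% in these data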;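 note: 0% = DMSO wells and 100% = unlabeled Bim-BH3 peptide control; higher means more loss of mP so more displacement of Bim peptide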
BCLXL inh: Bcl-xL (human) inhibition | Q07817 | GST-Bcl-xL / FITC-Bim BH3 peptide fluorescence polarization | inhibition, % at 10.9 µM | hit rate 0.7% among 320,000;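 active = inhibition above the mean of all tested compounds plus 3 SD, cutoff set per campaign, cut at about 30% in these data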;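 note: 0% = DMSO wells and 100% = unlabeled Bim-BH3 peptide competitor; inhibitors lower millipolarization by displacing the labeled peptide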
MEX-5 binding: C. elegans MEX-5 TCR-2 RNA binding activity; MEX-5/FITC-TCR2 RNA binding, fluorescence polarization; hits give low values; Q9XUB2; activity score (negative = inhibition of binding), % at 10 µM; hit rate 0.38% among 300,000; AID 1832;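 active = inhibition past about -25% in most replicates, and total fluorescence under double the plate's negative control median, limit read from the data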;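 note: 0% = DMSO and -100% = 5 µM competing unlabeled TCR2 RNA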
EBV gp42 inh: blocks Epstein-Barr virus glycoprotein 42 binding; Q1HVG2; Fluorescence polarization binding assay, mP read-out; inhibition, % (tested at 21.74 µM); AID 1085; hit rate 0.42% among 220,000; in the data active = inhibition above about 50%
The depositor's hits bear a star. This is a sample that favours compounds with a hit; in the whole collection about 1.4% have one here.

Results for CC(C)c1ccc(C(O)P(=O)(OC2CCCCC2)OC2CCCCC2)cc1 (stereo not given) ?
GLD-1 RNA inh: 22; E coli Lon inh: -9; MCL1 BIM primary: 27; BCLXL inh: 35*; MEX-5 binding: 1; EBV gp42 inh: -1

Results for Cc1ccc(C(=O)NN2C(=O)/C(=C/c3cn(C)c4ccccc34)SC2=S)cc1 ?
GLD-1 RNA inh: -80; E coli Lon inh: -103; MCL1 BIM primary: -94; BCLXL inh: -44; EBV gp42 inh: 130*

Results for Fc1ccc(Nc2cccc3nccnc23)cc1 ?
GLD-1 RNA inh: 10; E coli Lon inh: -4; MCL1 BIM primary: 9; BCLXL inh: 3; MEX-5 binding: 0; EBV gp42 inh: -10

How did CC1(C)CC(=O)C2=C(C1)N1C(=C(C#N)C2c2ccc(Cl)cc2)N=C(N)c2ccccc21 (stereo not given) do in these assays?
GLD-1 RNA inh: 61*; E coli Lon inh: -1; MCL1 BIM primary: 3; BCLXL inh: 6; MEX-5 binding: 0; EBV gp42 inh: -9

What do the screens show for `Cc1cc2nc3s/c(=C/c4ccc(-c5ccccc5C(=O)O)o4)c(=O)n3c2cc1C`?
GLD-1 RNA inh: -23; E coli Lon inh: -26; MCL1 BIM primary: -33; BCLXL inh: -25; MEX-5 binding: -6

Results for CCN(CC)c1ccc2c(c1)oc(=O)c1c(Cl)cc(=O)oc12 ?
GLD-1 RNA inh: -112; E coli Lon inh: -157; MCL1 BIM primary: -29; BCLXL inh: -10; MEX-5 binding: 0; EBV gp42 inh: 54*

What do the screens show for `O=C(NCCCn1ccnc1)C1CCN(S(=O)(=O)c2cc([N+](=O)[O-])ccc2Cl)CC1`?
GLD-1 RNA inh: 2; E coli Lon inh: -5

What do the screens show for `CNC(=O)NC(=O)COC(=O)/C=C/c1cccc(Br)c1`?
GLD-1 RNA inh: 1; E coli Lon inh: -8; MCL1 BIM primary: 5; BCLXL inh: 3; MEX-5 binding: 0; EBV gp42 inh: -22

What do the screens show for `Cc1c(C)[n+](=O)c(C)c(C)n1[O-]`?
E coli Lon inh: -5

Results for N#C/C(=N\Nc1ccc(Cl)cc1)C(=O)c1ccsc1 ?
GLD-1 RNA inh: -1; E coli Lon inh: -1; MCL1 BIM primary: 8; BCLXL inh: 6; MEX-5 binding: -38*; EBV gp42 inh: -4

What do the screens show for `Cc1ccc(-c2nc3cc(C)c(Br)c(C)n3c2CC(C)(C)C)cc1`?
E coli Lon inh: 2

What do the screens show for `Cc1n[nH]c(=O)nc1N/N=C/c1ccc(O)c([N+](=O)[O-])c1`?
GLD-1 RNA inh: 7; E coli Lon inh: -3; MCL1 BIM primary: -5; BCLXL inh: 3; MEX-5 binding: -28*; EBV gp42 inh: -16

Results for COc1cc(/C=C2\SC(=S)N(C(C(=O)O)c3ccccc3)C2=O)ccc1O (stereo not given) ?
GLD-1 RNA inh: -51; E coli Lon inh: -117; MCL1 BIM primary: 0; BCLXL inh: -2; MEX-5 binding: inconclusive; EBV gp42 inh: -66

Results for CCCCN1C(=O)/C(=C/C=C2\Oc3ccccc3N2CC)SC1=S ?
E coli Lon inh: -467; MEX-5 binding: -28*; EBV gp42 inh: 104*

What do the screens show for `Cc1cccn2c(=O)c3cc(S(=O)(=O)c4ccccc4)c(=N)n(Cc4cccnc4)c3nc12`?
GLD-1 RNA inh: -1; E coli Lon inh: 13; MCL1 BIM primary: -2; BCLXL inh: 1; MEX-5 binding: -31*

How did CCCCN(C)C(=O)c1cccc(OC2CCN(CC(C)(C)C)CC2)c1 do in these assays?
GLD-1 RNA inh: -3; E coli Lon inh: 1; MCL1 BIM primary: -1; BCLXL inh: 3; MEX-5 binding: -31*

What do the screens show for `CCCNC(=O)C1(C)CCCN(C(=O)c2ccccc2F)C1` (stereo not given)?
E coli Lon inh: 5

Results for N#CC(c1nc2ccccc2nc1OCCO)S(=O)(=O)c1ccccc1 (stereo not given) ?
GLD-1 RNA inh: 3; E coli Lon inh: -8; MCL1 BIM primary: -2; BCLXL inh: 0; MEX-5 binding: -38*; EBV gp42 inh: -20

What do the screens show for `CC1CCN(CC(=O)Nc2ccc(S(=O)(=O)N3C(C)CCCC3C)cc2)CC1` (stereo not given)?
GLD-1 RNA inh: 1; E coli Lon inh: 0; MCL1 BIM primary: 9; BCLXL inh: 4; MEX-5 binding: 2

How did COC(=O)c1ccc2c(c1)NC(=O)C(N1CCCC1)S2 (stereo not given) do in these assays?
GLD-1 RNA inh: -5; E coli Lon inh: -18; MCL1 BIM primary: -12; BCLXL inh: -2; MEX-5 binding: 0; EBV gp42 inh: -14

How did CCn1nc(NC(=O)CC(C)C)c2cc3cccc(C)c3nc21 do in these assays?
GLD-1 RNA inh: 7; E coli Lon inh: -3; MCL1 BIM primary: 1; BCLXL inh: 137*; MEX-5 binding: 0

How did COc1ccc(OCC(O)CNC(=O)c2ccc(Br)cc2)cc1 (stereo not given) do in these assays?
GLD-1 RNA inh: 4; E coli Lon inh: -8; MCL1 BIM primary: 4; BCLXL inh: 4; MEX-5 binding: 0; EBV gp42 inh: -3

What do the screens show for `Cc1cc(Nc2ccc(O)cc2)ccc1N`?
GLD-1 RNA inh: 5; MCL1 BIM primary: 41*; BCLXL inh: 36*

What do the screens show for `CN(Cc1ccccn1)C(=O)c1cc(COc2ccc(F)cc2Cl)on1`?
E coli Lon inh: -13

What do the screens show for `CCCCOc1ccc(/C=C/C(=O)N(CC)CC(=O)Nc2ccc3c(c2)OCCO3)cc1OC`?
GLD-1 RNA inh: 3; E coli Lon inh: -4; MCL1 BIM primary: 3; BCLXL inh: 4; MEX-5 binding: 1

What do the screens show for `COc1ccc(/C=c2\sc3nc(=O)c(C)nn3c2=O)c(OC)c1`?
GLD-1 RNA inh: -5; E coli Lon inh: -3; MCL1 BIM primary: -22; BCLXL inh: -14; MEX-5 binding: -40*; EBV gp42 inh: -136

What do the screens show for `O=C(O)c1ccccc1NS(=O)(=O)c1ccc(NNC(=S)Nc2ccc(OC(F)F)cc2)c([N+](=O)[O-])c1`?
E coli Lon inh: -4; MEX-5 binding: -42*; EBV gp42 inh: 19

What do the screens show for `COC(=O)C1=C(C)N(Cc2ccccc2)C(=NCC(C)C)N[C@H]1c1ccccc1`?
GLD-1 RNA inh: 31*; MCL1 BIM primary: 31; BCLXL inh: 44*; MEX-5 binding: inconclusive

How did O=C(CSc1ncccn1)N/N=C/c1cccc(OC2CSC2)c1 do in these assays?
GLD-1 RNA inh: 1; E coli Lon inh: -6; MCL1 BIM primary: 6; BCLXL inh: 1; MEX-5 binding: -2; EBV gp42 inh: -3

How did CC(=O)c1ccc(NC(=O)c2cn(C)c(=O)c3ccccc23)cc1 do in these assays?
E coli Lon inh: -20
